Test systems include NCI-H23 lung; NCI-H226 lung; NCI-H322M lung; HOP-62 NSCLC; NCI-H460 lung; HOP-92 NSCLC; NCI-H522 lung; A549/ATCC NSCLC; 786-0 renal; COLO 205 colon; DU-145 prostate; K-562 leukemia; MALME-3M melanoma; MDA-MB-231 breast; SF-268 CNS; SF-295 CNS; SF-539 CNS; UACC-257 melanoma; RXF 393 renal.
Test in all cases: NCI-60 one-dose screen, 48 h (100 = growth as untreated, 0 = no growth, -100 = all killed)
What all share (details): 10 µM unless noted

Structures are written as SMILES. About 83,000 compounds went through this panel and 20% of them were active in at least one assay; those are over-represented in the sample as a whole.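 Growth was measured after 48 h exposure to one concentration of compound in 96-well plates. Values under 10 count as active.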 Unmarked numbers belong to inactive results. Active and inactive are the calls of the source.

As to `Cn1cc(-c2ccc3ncc(-c4ccc(CC(=O)Nc5cc(C(C)(C)C)nn5C)cc4)cc3c2)cn1`, the growth in the test on NCI-H23 lung was 7.05% [30 µM] (active); in the test with NCI-H226 lung, 11.5% [30 µM]; in the test with NCI-H322M lung it was 15% [30 µM]; with HOP-62 NSCLC it was 17.6% [30 µM]; in the test with NCI-H460 lung, 8.3% [30 µM] (active); in the test with HOP-92 NSCLC it was 31.6% [30 µM]. For the same compound, the growth is -2.49% [30 µM] (active) in the test with NCI-H522 lung; 17.8% [30 µM] with A549/ATCC NSCLC; 39.6% [30 µM] with 786-0 renal; 5.26% [30 µM] (active) in the test with COLO 205 colon; 18.1% [30 µM] with DU-145 prostate; 7% [30 µM] (active) with K-562 leukemia. The growth was -0.381% [30 µM] (active) in the test on MALME-3M melanoma; 36% [30 µM] in the test with MDA-MB-231 breast; 25.3% [30 µM] in the test on SF-268 CNS; 12.2% [30 µM] in the test with SF-295 CNS; 19.3% [30 µM] in the test on SF-539 CNS; 7.37% [30 µM] (active) in the test on UACC-257 melanoma.
In the case of `COc1ccc(C(=O)/C=C/c2cc3c(c(OC)c2)OCC(=O)N3)cc1`, the growth is 58.5% with NCI-H23 lung; 87.6% in the test with NCI-H226 lung; 87.8% with NCI-H322M lung; 87.4% in the test on HOP-62 NSCLC; 9.81% (active) with NCI-H460 lung; 39.5% in the test with HOP-92 NSCLC. The growth in the test with NCI-H522 lung is 46.4%; with A549/ATCC NSCLC, 78%; in the test with 786-0 renal, 14.5%; in the test on COLO 205 colon, 77%; in the test with DU-145 prostate, -20.7% (active); in the test with K-562 leukemia, 7.5% (active). The growth is 88.4% in the test on MALME-3M melanoma; 67.7% with MDA-MB-231 breast; 49.7% with RXF 393 renal; 21.4% in the test with SF-268 CNS; 88.7% with SF-295 CNS; 7.09% (active) with SF-539 CNS. The growth in the test with UACC-257 melanoma was 91.6%.
On to `COc1ccc(-c2nc3sc4c(c3c(=O)[nH]2)CCCC4)c2ccccc12`, for which the growth was 32.6% in the test with NCI-H23 lung; 50.8% in the test with NCI-H226 lung; 37.6% in the test on NCI-H322M lung; 10.4% in the test on HOP-62 NSCLC; 0.61% (active) in the test on NCI-H460 lung; 12.3% in the test on HOP-92 NSCLC. The growth is 1.5% (active) in the test on NCI-H522 lung; 15.8% in the test on A549/ATCC NSCLC; 10.6% in the test on 786-0 renal; -32.9% (active) in the test on COLO 205 colon; 0.642% (active) in the test on DU-145 prostate; 5.12% (active) in the test with K-562 leukemia. Moreover, the growth was 41.8% in the test with MALME-3M melanoma; 10.5% in the test with MDA-MB-231 breast; 17.3% in the test on RXF 393 renal; 24.6% in the test with SF-268 CNS; -18.7% (active) in the test on SF-295 CNS; -57.7% (active) in the test on SF-539 CNS. For the same compound, in the test with UACC-257 melanoma, the growth is 56.8%.
Regarding `CCC(O)(C(c1ccccc1)c1ccccn1)C(c1ccccc1)c1ccccn1` (stereo unspecified), the growth in the test on NCI-H23 lung is 110%; in the test on NCI-H226 lung, 104%; in the test on NCI-H322M lung, 98.6%; with HOP-62 NSCLC it was 106%; in the test on NCI-H460 lung it was 110%; with HOP-92 NSCLC, 109%. Further, the growth in the test on NCI-H522 lung is 102%; in the test on A549/ATCC NSCLC, 104%; in the test on 786-0 renal it was 105%; in the test on COLO 205 colon, 105%; with DU-145 prostate it was 103%; in the test with K-562 leukemia, 101%. Further, the growth is 94.4% in the test with MALME-3M melanoma; 120% with MDA-MB-231 breast; 118% with RXF 393 renal; 95.3% with SF-268 CNS; 122% in the test with SF-295 CNS; 92.1% in the test with SF-539 CNS. The growth in the test on UACC-257 melanoma is 112%.
In the case of `O=C(Nc1ccc(N2CCCCC2)c(Cl)c1)c1ccc(Br)o1`, the growth in the test with NCI-H23 lung is 81.3%; with NCI-H226 lung, 82.1%; in the test with NCI-H322M lung it was 115%; in the test with HOP-62 NSCLC, 109%; in the test on NCI-H460 lung, 69.4%; in the test with HOP-92 NSCLC, 105%. The growth in the test on NCI-H522 lung is 87.2%; with A549/ATCC NSCLC, 82.5%; with 786-0 renal, 97.6%; in the test on COLO 205 colon it was 103%; in the test with DU-145 prostate, 68%; in the test on K-562 leukemia it was 68.1%. Moreover, the growth with MALME-3M melanoma is -66.9% (active); in the test on MDA-MB-231 breast, 69.2%; in the test on RXF 393 renal it was 108%; in the test on SF-268 CNS, 76%; with SF-295 CNS it was 105%; in the test with SF-539 CNS it was 118%. In addition, the growth in the test on UACC-257 melanoma was 67.5%.
With `CNC=O`, the growth in the test on NCI-H23 lung is 85.7%; in the test on NCI-H226 lung, 102%; in the test on NCI-H322M lung it was 97.5%; in the test on HOP-62 NSCLC it was 107%; in the test with NCI-H460 lung, 101%; in the test with HOP-92 NSCLC, 92%. The growth in the test with NCI-H522 lung is 94.9%; in the test with A549/ATCC NSCLC, 88.8%; in the test with 786-0 renal, 102%; in the test on COLO 205 colon, 97.7%; with DU-145 prostate, 77.9%; in the test on K-562 leukemia it was 107%. The growth in the test on MALME-3M melanoma is 97%; in the test with MDA-MB-231 breast, 98.7%; in the test with RXF 393 renal it was 42.3%; with SF-268 CNS, 99.3%; in the test with SF-295 CNS, 96.8%; in the test on SF-539 CNS, 88.8%. Besides, the growth in the test on UACC-257 melanoma was 91.1%.
Consider `COc1ccc(OC)c(Nc2nc3nonc3nc2Nc2cccc(Br)c2)c1`, for which the growth in the test on NCI-H23 lung was 6.27% (active); with NCI-H226 lung, 13.4%; in the test with NCI-H322M lung it was 5.13% (active); in the test on HOP-62 NSCLC it was 8.04% (active); in the test with NCI-H460 lung it was 0.718% (active); in the test on HOP-92 NSCLC it was -25.5% (active). For the same compound, the growth in the test with NCI-H522 lung was -13% (active); with A549/ATCC NSCLC, 9.15% (active); in the test on 786-0 renal it was 22.1%; with COLO 205 colon, -79.3% (active); with DU-145 prostate, 26%; in the test on K-562 leukemia, 10.2%. For the same compound, the growth is 11.3% with MALME-3M melanoma; -8.18% (active) with MDA-MB-231 breast; 23.7% with RXF 393 renal; 21.1% in the test on SF-268 CNS; -19.3% (active) in the test on SF-295 CNS; -7.16% (active) in the test with SF-539 CNS. Besides, the growth with UACC-257 melanoma is -12.5% (active).
Consider `NS(=O)(=O)c1cnccc1-n1ccc(=O)c(S(N)(=O)=O)c1`, for which the growth was 91.4% in the test with NCI-H23 lung; 84.1% in the test with NCI-H226 lung; 94.2% with NCI-H322M lung; 85.6% with HOP-62 NSCLC; 109% in the test with NCI-H460 lung; 80.9% in the test on HOP-92 NSCLC. Besides, the growth with NCI-H522 lung was 9.19% (active); with A549/ATCC NSCLC, 33.9%; in the test on 786-0 renal, 97.5%; in the test with COLO 205 colon, 94.4%; with DU-145 prostate it was 106%; in the test on K-562 leukemia, 84.1%. Also, the growth is 50.1% with MALME-3M melanoma; 94% in the test with MDA-MB-231 breast; 139% in the test on RXF 393 renal; 101% with SF-268 CNS; 59.1% in the test with SF-295 CNS; 97.8% in the test with SF-539 CNS. For the same compound, in the test with UACC-257 melanoma, the growth was 115%.
